BoNT-A LC inh2 – BoNT A light chain protease inhibition; multiplex microsphere protease substrate cleavage, flow cytometry; inhibition, % at 10 µM; 360,000 tested, 0.17% active; note: plate controls were buffer without enzyme for full effect and enzyme alone for no effect
Vc quorum ag – quorum light induction in luxS cqsA deficient V. cholerae | V. cholerae BH1578 lux reporter, luminescence, 6 h | activation, % at 18.7 µM | 350,000 tested, 0.16% active; in the data active = activation mostly above about 9.7%, no sharp cut-off; inconclusive = no clear call, values can overlap the other calls; inactive = mostly below about 3.7%
BoNT F protease – blocks Botulinum neurotoxin F light chain protease; Multiplex microsphere protease cleavage assay, flow cytometry; inhibition, % at 10 µM; 360,000 tested, 0.22% active; in the data active = inhibition above about 35%, passing the limit was not always enough; inconclusive = no clear call, values can overlap the other calls; note: plate controls were buffer without enzyme for full effect and enzyme alone for no effect
Bead autofluor – counter-screen for toxin protease inhibitors: compound fluorescence; compound autofluorescence counterscreen, microsphere flow cytometry; stronger effect = higher value; fluorescence intensity (concentration not given with the values); 360,000 tested, 3.1% active; in the data active = fluorescence intensity above about 16000; inconclusive = no clear call, values can overlap the other calls
Anthrax LF inh2 – anthrax lethal factor protease inhibition; P15917; multiplex microsphere protease cleavage assay, LF; inhibition, % at 10 µM; 360,000 tested, 0.12% active; note: plate controls were buffer without enzyme for full effect and enzyme alone for no effect
BoNT-A LC CP1 – blocks botulinum neurotoxin A light chain protease; shares compounds with BoNT F protease; multiplex microsphere protease assay, flow cytometry; inhibition, % at 10 µM; 720 tested, 3% active; AID 602139; in the data active = inhibition above about 32%
BoNT-F LC CP1 – BoNT/F light chain protease inhibition; shares compounds with BoNT F protease; multiplex microsphere protease cleavage assay, flow cytometry; inhibition, % at 10 µM; 720 tested, under 10 active; AID 602140; call rule not given here
LF protease CP1 – inhibitors of Bacillus anthracis lethal factor protease; 720 tested, under 10 active; shares compounds with BoNT F protease; multiplex microsphere protease cleavage assay, LF; inhibition, % at 10 µM; call rule not given here
* = called active by the depositor; i = inactive; ? = inconclusive; · = not tested or not shown; + = active, no number. Compounds with a hit are over-represented: about 3.5% of the library has one in this group of screens. Cut-off read from the data, not from the text of the source, unless noted: active = inhibition above about 30%; inconclusive = no clear call, values can overlap the other calls; inactive = below that.

SMILES	BoNT-A LC inh2	Vc quorum ag	BoNT F protease	Bead autofluor	Anthrax LF inh2	BoNT-A LC CP1	BoNT-F LC CP1	LF protease CP1
O=C(O)/C=C/c1ccc(S(=O)(=O)NCc2cccnc2)cc1	0	0	4	4063	3	·	·	·
CC(CN1CCOCC1)OC(=O)c1ccccc1 (stereo not drawn)	?	-1	?	3519	-4	·	·	·
COc1ccc(-c2cc(C(=O)Nc3ccc(F)cc3F)no2)cc1	0	1	-2	3706	32*	1	-4	0
Cn1c(=O)c2[nH]c(N=NNc3ccccc3F)nc2n(C)c1=O	-1	-1	-9	5010	-7	·	·	·
O=C(c1ccccc1F)N(Cc1cccs1)C1CCS(=O)(=O)C1 (stereo not drawn)	0	0	4	6039	0	·	·	·
COc1ccc(CNC(=O)CN2C(=O)COc3ccc(S(=O)(=O)N4CCCC4)cc32)cc1	53*	-2	-2	5784	2	0	2	0
CCn1cc(C(=O)Nc2ccccc2C(=O)OC)cn1	3	i	?	3528	2	·	·	·
Cc1cc(OCC(=O)O)c2c3c(c(=O)oc2c1)CCCC3	0	i	-9	3526	-3	·	·	·
O=C(CSc1nnc(-c2ccc(Br)cc2)n1CCc1ccccc1)NC1CCS(=O)(=O)C1 (stereo not drawn)	0	-3	-4	2768	-3	·	·	·
O=c1c(/C=C(\O)c2ccccc2)nc2ccccc2n1-c1ccccc1	61*	3	+	17938*	41*	40*	36*	32*
Oc1ccccc1-c1nnc(-c2ccc(C(F)(F)F)cc2)o1	1	-1	35*	3316	1	0	-3	1
CS(=O)(=O)Nc1ccccc1C(=O)Nc1cccc(Cl)c1	?	i	53*	5367	8	0	-1	3
CCn1c(SCc2nc3ccccc3c(=O)[nH]2)nnc1-c1ccncc1	0	·	-5	10286	3	·	·	·
CCCOC1CCCN(Cc2nc(-c3cnccn3)no2)C1 (stereo not drawn)	4	1	35*	4198	-4	0	-2	1
CCOCCSc1nc2c(c(-c3cccs3)c1C#N)CC/C2=C/c1cccs1	77*	0	25	2450	35*	37*	3	23
Nc1c(C(=O)NCc2ccc(Cl)cc2)sc2nc3c(c(C(F)(F)F)c12)CCC3	6	1	6	15715	1	·	·	·
COC(=O)[C@]1(Cc2ccccc2)N[C@H](c2ccc(-c3cccc(Cl)c3)cc2)[C@@H]2C(=O)N(C)C(=O)[C@@H]21	0	i	2	3504	-4	·	·	·
COc1ccc(-c2oc(=O)n(C)c2-c2ccc(OC)cc2)cc1	7	-1	90*	2904	7	0	-6	-4
CCCCCN(C(=O)CCC(=O)OCC(=O)N1CCCC(C)C1)c1c(N)n(CCCC)c(=O)[nH]c1=O (stereo not drawn)	-2	0	-8	4663	-3	·	·	·
O=C(Nc1cc(Cl)ccc1C(=O)O)c1ccc(CN2C(=O)c3ccccc3C2=O)cc1	2	i	-16	3807	-9	·	·	·
CCCc1oc(C(=O)O)cc1CN1CCOCC1	8	-1	42*	8574	12	-1	1	1
Cc1cc(NC(=O)CSc2nnc(-c3ccncc3)n2C)n(-c2ccccc2)n1	8	-1	?	7628	70*	1	3	4
O=C(NC1CS(=O)(=O)CC1NCc1ccccc1)c1ccccc1 (stereo not drawn)	5	1	72*	8686	5	0	-4	0
Cc1ccc(Cl)cc1N1CCN(C(=O)CSc2nnc3n2C(C)(C)Cc2ccccc2-3)CC1	-2	i	-7	9334	-6	·	·	·
Oc1cc2ccccc2nc1-c1ccccc1Cl	2	-1	-8	3678	-15	·	·	·
SMILES	BoNT-A LC inh2	Vc quorum ag	BoNT F protease	Bead autofluor	Anthrax LF inh2	BoNT-A LC CP1	BoNT-F LC CP1	LF protease CP1
CCN(CC)C(=O)c1ccc(S(=O)(=O)c2ccccc2)cc1	1	i	43*	3400	-1	-1	-3	0
CCC(C)(C)n1nnnc1C(c1cc2cccc(C)c2[nH]c1=O)N1CCCC1 (stereo not drawn)	?	i	4	23337*	3	0	0	-4
Clc1ccc(SCc2cc(-c3ccccc3)on2)cc1	0	-1	8	2005	-8	·	·	·
CN(CCOc1ccccc1)C(=O)c1cc([N+](=O)[O-])cc([N+](=O)[O-])c1	5	1	42*	4483	2	-1	-10	-2
Cc1nnc(SCC(=O)Nc2sccc2C(N)=O)n1Cc1ccccc1	?	-1	36*	5801	6	-1	-6	-1
Cc1cccc(C)c1NC(=O)C1CC(=O)N(C(C)C)C1 (stereo not drawn)	3	-1	35*	3715	5	-1	-2	-1
O=[N+]([O-])c1ccc(C2=NN(c3ccccc3)C(c3ccco3)C2)cc1 (stereo not drawn)	59*	-1	?	18109*	31*	59*	·	17
CCc1ccc([C@@H]2C[C@H]3[C@@H](CN2S(=O)(=O)c2ccc(C)cc2)C(=O)C[C@@H](c2ccc(C)cc2)N3S(=O)(=O)c2ccc(C)cc2)cc1	0	0	0	2931	4	·	·	·
Cc1onc(-c2ccccc2)c1C(=O)N1CCCN2C(=O)c3ccccc3C21 (stereo not drawn)	0	-1	1	5529	-3	1	-1	2
CC(=O)NCCC(=O)N1CCCC(N2CCN(c3cccc(Cl)c3)CC2)C1 (stereo not drawn)	1	-2	42*	3199	-1	-1	2	3
COc1cccc(-c2nn3c(-c4ccco4)nnc3s2)c1	-4	0	-7	12344	4	·	·	·
CCS(=O)(=O)c1nc(S(=O)(=O)c2ccc(Cl)cc2)c(N2CCc3ccccc3C2)s1	0	0	1	2139	-2	·	·	·
CCN(CC)C(=O)CSc1nc(Cc2ccccc2)nc2ccccc12	2	i	?	4268	40*	2	0	2
CCC1(C)Cc2c(C#N)c(SC)nc(N3CCOCC3)c2CO1 (stereo not drawn)	0	-1	?	3640	32*	1	-1	1
S=c1[nH]nc(Cc2ccc(Cl)cc2)o1	1	0	1	4717	-1	·	·	·
CC(Sc1nccn1C)C(=O)Nc1ccc(C(N)=O)cc1 (stereo not drawn)	22	i	39*	?	2	0	-5	-1
CC(C)=CC1C(C(=O)NCCOc2ccccc2)C1(C)C (stereo not drawn)	1	i	35*	3785	-6	0	-6	-1
CCNc1c([N+](=O)[O-])ncn1C	0	i	-5	2790	-1	·	·	·
COc1ccc(NC(=O)CCSCCc2ccccn2)cc1OC	1	0	1	4427	2	·	·	·
Cc1ccccc1NC(=O)N1CCCC(c2nc(-c3ccc(F)cc3)no2)C1 (stereo not drawn)	-1	0	-5	9980	-4	·	·	·
O=C(c1cc([N+](=O)[O-])[nH]n1)N1CCSCC1	-3	-1	36*	3833	6	1	-2	2

Screening data deposited in PubChem BioAssay by several laboratories.
